# Results filed as inconclusive are left out. Activity calls are given as the source filed them. Unless noted, the limit is not given here; nearly all actives have AC50 up to about 26 µM.
# Key:
# [1] = growth inhibition of DIPG glioma cells, dose response, cell-based, SU-DIPG-XVII, MIPE5.0, CellTiter-Glo, qHTS (AID 1347060); conditions: SU-DIPG-XVII viability, CellTiter-Glo ATP luminescence;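 as to AC50: cells exposed to compound for 48 hours before viability readout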
# [2] = growth inhibition of DIPG glioma cells, dose response, cell-based, SU-DIPG-XIII, MIPE4.0, CellTiter-Glo, qHTS (AID 1347061; cut-off not given, nearly all actives have AC50 up to about 37 µM;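 also: cells exposed to compound for 48 hours before readout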); conditions: SU-DIPG-XIII viability, CellTiter-Glo ATP luminescence
# [3] = growth inhibition of DIPG glioma cells, dose response, cell-based, JHH-DIPG-1, MIPE4.0, CellTiter-Glo, qHTS (AID 1347062; cut-off not given, nearly all actives have AC50 up to about 27 µM;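 as to AC50: cells exposed to compound for two days before readout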); conditions: JHH-DIPG-1 viability, CellTiter-Glo ATP luminescence
# [4] = growth inhibition of DIPG glioma cells, dose response, cell-based, SU-DIPG-IV, MIPE4.0, CellTiter-Glo, qHTS (AID 1347063; cut-off not given, nearly all actives have AC50 up to about 30 µM;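 also: compound exposure lasted 48 hours before the viability readout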); conditions: SU-DIPG-IV viability, CellTiter-Glo ATP luminescence
# [5] = growth inhibition of DIPG glioma cells, dose response, cell-based, SU-DIPG-XIII, MIPE5.0, CellTiter-Glo, qHTS (AID 1347064; cut-off not given, nearly all actives have AC50 up to about 23 µM;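 as to AC50: cells exposed to compound for 48 hours before the viability read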); conditions: SU-DIPG-XIII viability, CellTiter-Glo ATP luminescence
# [6] = viability loss in pontine glioma line – cell-based, SU-DIPG-XXV, MIPE5.0, CellTiter-Glo, qHTS, dose response (AID 1347065); conditions: CellTiter-Glo ATP luminescence;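 also: cells exposed to compound for 48 hours before ATP readout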
# [7] = SU-DIPG-VI glioma cell viability, MIPE4.0 library, CellTiter-Glo luminescence, qHTS (AID 1347066; cut-off not given, nearly all actives have AC50 up to about 30 µM;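 also: cells exposed to compound for 48 hours before readout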); conditions: CellTiter-Glo ATP luminescence
# [8] = JHH-DIPG-1 glioma cell viability, MIPE5.0 library, CellTiter-Glo luminescence, qHTS (AID 1347067); conditions: JHH-DIPG-1 glioma viability, CellTiter-Glo ATP luminescence;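 also: cells exposed to compound for 48 hours before readout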
# [9] = SU-DIPG-XXV glioma cell viability, MIPE5.0 library, qHTS (AID 1347068; cut-off not given, nearly all actives have IC50 up to about 30 µM;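 as to IC50: cells exposed to compound for 48 hours before viability readout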)
# [10] = sensitizers of A549 cells to miR-34 induction, primary screen, imaging, A549 dox-inducible miR-34, nuclei and caspase counts (AID 1347080;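 active = compounds whose cell count with miR-34 switched on is under 0.7 times the count with it off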); conditions: A549 miR-34 inducible, Hoechst nuclei count, 48 h
# [11] = survival rescue of mitochondrial mutant cells in low glucose, primary screen, MELAS cybrids, Rieske KO mouse fibroblasts, CellTiter-Glo (AID 1508586;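 active = mean z-score across replicates of 1.96 or higher in either the MELAS or the Rieske mutant cell line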;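 also: z relative to plate mean and SD of compound and empty wells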)
# [12] = stronger effect = lower value, cell number ratio, induced over uninduced
# [13] = measured here: relative caspase fold change +Dox/-Dox
# [14] = measured here: total cells with miR-34 induction, stronger effect = lower value
# [15] = measured here: total cells without miR-34 induction
# [16] = MELAS cybrid survival, CellTiter-Glo 48 h, stronger effect = higher value
# [17] = Rieske KO mouse fibroblast survival, CellTiter-Glo 72 h
compound,measurement,setting,value
CC1(C)CC(=O)c2c(C(F)(F)F)nn(-c3ccc(C(N)=O)c(NC4CCC(O)CC4)c3)c2C1 (stereo not drawn),AC50,[1],0.118 µM (active)
same,AC50,[2],0.469 µM (active)
same,AC50,[3],0.166 µM (active)
same,AC50,[4],0.132 µM (active)
same,AC50,[5],0.148 µM (active)
same,AC50,[6],0.105 µM (active)
same,AC50,[7],0.148 µM (active)
same,AC50,[8],0.118 µM (active)
same,IC50,[9],0.186 µM (active)
same,fold change,[10]; [12],0.978 (inactive)
same,fold change,[10]; [13],0.783
same,cell count,[10]; [14],3040
same,cell count,[10]; [15],3110
same,z-score,[11]; [16],2.87 (active)
same,z-score,[11]; [17],-1.99
O=C(NCc1ccccc1)c1csc(Nc2ccncn2)n1,AC50,[1],18.6 µM (active)
same,AC50,[2],20.9 µM (active)
same,AC50,[3],4.18 µM (active)
same,AC50,[4],9.35 µM (active)
same,AC50,[5],14.8 µM (active)
same,AC50,[6],16.6 µM (active)
same,AC50,[7],16.6 µM (active)
same,AC50,[8],16.6 µM (active)
same,IC50,[9],23.5 µM (active)
same,fold change,[10]; [12],0.918 (inactive)
same,fold change,[10]; [13],0.977
same,cell count,[10]; [14],4990
same,cell count,[10]; [15],5440
same,z-score,[11]; [16],-0.235 (inactive)
same,z-score,[11]; [17],-0.0999
Cc1cnc(Nc2ccc(N3CCN(C)CC3)cc2)nc1Nc1cccc(S(=O)(=O)NC(C)(C)C)c1,AC50,[1],2.95 µM (active)
same,AC50,[2],5.9 µM (active)
same,AC50,[3],5.9 µM (active)
same,AC50,[4],6.62 µM (active)
same,AC50,[5],2.95 µM (active)
same,AC50,[6],1.86 µM (active)
same,AC50,[7],14.8 µM (active)
same,AC50,[8],2.95 µM (active)
same,IC50,[9],4.68 µM (active)
same,fold change,[10]; [12],1.22 (inactive)
same,fold change,[10]; [13],0.413
same,cell count,[10]; [14],2300
same,cell count,[10]; [15],1880
same,z-score,[11]; [16],1.59 (inactive)
same,z-score,[11]; [17],-3.35
COc1cc2c(cc1OC)C1CC(=O)C(CC(C)C)CN1CC2 (stereo not drawn),outcome,[1],inactive
same,outcome,[2],inactive
same,outcome,[3],inactive
same,outcome,[4],inactive
same,outcome,[5],inactive
same,outcome,[6],inactive
same,outcome,[7],inactive
same,outcome,[8],inactive
same,outcome,[9],inactive
same,fold change,[10]; [12],0.996 (inactive)
same,fold change,[10]; [13],0.689
same,cell count,[10]; [14],9770
same,cell count,[10]; [15],9800

# From PubChem BioAssay
